Laboratory results taken from PubChem BioAssay (EPA / NIEHS).
Activity calls are given as the source filed them. Rule for the calls: active = hit-call score of the fitted dose curve at least 0.9, where 1 is the maximum; inactive = score below 0.9.

What was measured:
[1] = ATG_ERE_CIS: Attagene CIS-FACTORIAL HepG2 Assay for Estrogen Response Element (ERE) (AID 2282940); conditions: HepG2 ERE cis-reporter, Attagene RNA transcript; actives raise or lower the signal
Procedure, shortened: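 HepG2 cells transiently transfected with cis-promoter-driven multiplexed reporter transcription units report endogenous TF activity. After 24 h compound exposure, reporter mRNA is quantified by RT-PCR with capillary electrophoresis fluorescence; bidirectional fitting versus DMSO baseline.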

[2] = ATG_Ets_CIS: Attagene CIS-FACTORIAL HepG2 Assay for human Erythroblast Transformation Specific (ETS) (AID 2282941); conditions: HepG2 ETS cis-reporter transcription, actives raise or lower the signal
Procedure, shortened: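 HepG2 cells transfected with multiple cis-regulated reporter units measuring endogenous ETS-driven transcription, 24 h after dosing. Reporter mRNA quantified by RT-PCR with capillary electrophoresis; bidirectional fit relative to DMSO.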

[3] = biological target: Hepatocyte nuclear factor 3-beta (Homo sapiens) (UniProt Q9Y261); assay: ATG_FoxA2_CIS: Attagene CIS-FACTORIAL HepG2 Assay for human Forkhead box A2 (FOXA2) (AID 2282942); conditions: HepG2 cis-reporter transcription factor activity, 24 h; actives raise or lower the signal
Procedure, shortened: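 Endogenous transcription factor activity is captured via cis-element-driven reporter transcripts in transfected HepG2. Total RNA taken at 24 h post-dosing; labelled RT-PCR products resolved by capillary electrophoresis. Gain or loss fitted versus DMSO.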

[4] = ATG_FoxO_CIS: Attagene CIS-FACTORIAL HepG2 Assay for human Forkhead box O (FoxO) (AID 2282943); conditions: HepG2 Attagene cis-reporter, FoxO element, mRNA; actives raise or lower the signal
Procedure, shortened: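 Human hepatoma HepG2 cells carry transiently introduced reporter transcription units controlled by cis promoter elements. Chemical treatment lasted 24 h, and mRNA signal was compared with DMSO.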

[5] = ATG_GATA_CIS: Attagene CIS-FACTORIAL HepG2 Assay for human GATA Binding Protein (AID 2282944); conditions: HepG2 GATA cis-element reporter, Attagene multiplex mRNA; actives raise or lower the signal
Procedure, shortened: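 HepG2 cells transiently transfected with multiplexed cis-element reporter units reflecting endogenous transcription factor activity; reporter mRNA measured after 24 h dosing by RT-PCR, 6-FAM labeling, HpaI digestion and capillary electrophoresis. Bidirectional fitting versus DMSO baseline.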

[6] = ATG_GLI_CIS: Attagene CIS-FACTORIAL HepG2 Assay for human Zinc Finger Protein GLI1 (AID 2282945); conditions: HepG2, Attagene cis-factorial reporter mRNA, GLI element; actives raise or lower the signal
Procedure, shortened: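 Bidirectional curve fits relative to DMSO, using reporter mRNA levels from RT-PCR plus capillary electrophoresis. Cells were HepG2 transiently carrying cis-regulated reporter constructs, harvested 24 h after dosing.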

[7] = biological target: Bile acid receptor (Homo sapiens) (UniProt Q96RI1); assay: ATG_IR1_CIS: Attagene CIS-FACTORIAL HepG2 Assay for human Nuclear Receptor Subfamily 1 Group H Member 4 (NR1H4), IR1 submotif (AID 2282946); conditions: IR1 reporter transcription, actives raise or lower the signal
Procedure, shortened: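 Cells (human HepG2) carry transiently transfected cis-promoter reporter transcription units. Compounds are incubated 24 h, total RNA is reverse-transcribed and amplified, and labelled fragments are resolved by capillary electrophoresis. Curves use DMSO as baseline.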

[8] = ATG_GRE_CIS: Attagene CIS-FACTORIAL HepG2 Assay for human Glucocorticoid Response Elements (GRE) (AID 2282947); conditions: HepG2 GRE cis-reporter, Attagene multiplex mRNA; actives raise or lower the signal
Procedure, shortened: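 Assay uses human hepatoma HepG2 cells transfected with cis-promoter reporter units, exposed 24 h. mRNA from reporters detected by RT-PCR plus capillary electrophoresis; DMSO serves as negative control and baseline.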

[9] = ATG_ISRE_CIS: Attagene CIS-FACTORIAL HepG2 Assay for human Interferon Regulatory Factor 1 (IRF1) binding to an Interferon-Stimulated Response Element (ISRE) (AID 2282948); conditions: HepG2 ISRE cis-reporter (Attagene), mRNA transcription readout; actives raise or lower the signal
Procedure, shortened: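 Transiently transfected HepG2 cells carrying cis-element reporter units, dosed 24 hours. Reporter mRNA quantified by RT-PCR, fluorescent primer extension, HpaI digestion and capillary electrophoresis. Bidirectional fitting relative to DMSO.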

[10] = ATG_M_32_CIS: Attagene CIS-FACTORIAL HepG2 Assay for M32 Transcription Factor (Internal Marker) (AID 2282949); conditions: HepG2 Attagene cis-factorial M32 reporter, mRNA; actives raise or lower the signal;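 note: background control marker of the multiplexed CIS panel rather than a real target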
Procedure, shortened: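 Following 24 h chemical exposure of HepG2 cells transiently expressing cis-promoter reporter constructs, reporter transcript levels were determined by RT-PCR with fluorescent labelling and capillary electrophoresis, then fitted bidirectionally against DMSO.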

[11] = biological target: Hypoxia-inducible factor 1-alpha (Homo sapiens) (UniProt Q16665); assay: ATG_HIF1a_CIS: Attagene CIS-FACTORIAL HepG2 Assay for human Hypoxia Inducible Factor 1 (HIF1A) (AID 2282951); conditions: HepG2 Attagene cis-factorial HIF1a reporter transcription; actives raise or lower the signal
Procedure, shortened: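 Activity is fitted in both directions relative to DMSO. Reporter transcripts are read by RT-PCR, fluorescent primer extension and capillary electrophoresis after 24 h chemical treatment. The cells are HepG2 carrying transiently transfected cis-element-driven reporter units responding to endogenous factors.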

[12] = biological target: Hepatocyte nuclear factor 6 (Homo sapiens) (UniProt Q9UBC0); assay: ATG_HNF6_CIS: Attagene CIS-FACTORIAL HepG2 Assay for human Hepatocyte Nuclear Factor 6 (HNF6) (AID 2282952); conditions: HepG2 Attagene cis-factorial HNF6 reporter transcription; actives raise or lower the signal
Procedure, shortened: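 Transiently transfected HepG2 cells expressing cis-regulated reporter transcription units were exposed to chemical for 24 h in a 24-well format. Reporter transcript abundance was determined by fluorescence capillary electrophoresis.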

[13] = ATG_MRE_CIS: Attagene CIS-FACTORIAL HepG2 Assay for human Metal Responsive Element (MRE) (AID 2282954); conditions: HepG2 MRE cis-reporter transcription, Attagene multiplex; actives raise or lower the signal
Procedure, shortened: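 After a 24 h chemical exposure, transiently transfected HepG2 cells yield RNA whose reporter sequences are amplified, FAM-labelled and sized by capillary electrophoresis. Curves are fitted bidirectionally relative to DMSO.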

[14] = ATG_PBREM_CIS: Attagene CIS-FACTORIAL HepG2 Assay for human Phenobarbital-responsive Enhancer Module (PBREM) (AID 2282955); conditions: HepG2 PBREM cis-reporter, Attagene multiplexed transcription; actives raise or lower the signal
Procedure, shortened: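 Endogenous transcription factor activity was read from reporter transcripts in transiently transfected human HepG2 liver cells after 24 h dosing. RT-PCR products were fluorescently labelled, HpaI-cut and sized by capillary electrophoresis; activity fitted bidirectionally against DMSO baseline.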

[15] = biological target: Paired box protein Pax-6 (Homo sapiens) (UniProt P26367); assay: ATG_Pax6_CIS: Attagene CIS-FACTORIAL HepG2 Assay for human Paired Box 6 (PAX6) (AID 2282956); conditions: HepG2 CIS-FACTORIAL PAX6 reporter transcription, RNA readout; actives raise or lower the signal
Procedure, shortened: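 HepG2 cells transiently transfected with cis-promoter-driven multiplexed reporter units sensing endogenous transcription factor activity; 24 h chemical exposure. Reporter mRNA quantified by RT-PCR, 6-FAM labelling, HpaI digestion and capillary electrophoresis; bidirectional fit versus DMSO baseline.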

[16] = ATG_PXRE_CIS: Attagene CIS-FACTORIAL HepG2 Assay for human Pregnane X Receptor Element (PXRE) (AID 2282957); conditions: HepG2 Attagene CIS-FACTORIAL PXRE reporter, mRNA; actives raise or lower the signal
Procedure, shortened: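 Cis-element reporter mRNA in human hepatoma HepG2 cells is measured 24 h post-dosing by RT-PCR, primer-extension labeling and capillary electrophoresis; gain or loss of signal is fitted relative to DMSO.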

[17] = ATG_PPRE_CIS: Attagene CIS-FACTORIAL HepG2 Assay for human Peroxisome Proliferator-activated Response Element (PPRE) (AID 2282958); conditions: HepG2 PPRE cis-element reporter, Attagene transcription factor profiling; actives raise or lower the signal
Procedure, shortened: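 Endogenous PPRE-driven transcription is measured in HepG2 cells carrying transfected multi-reporter constructs. Reporter transcripts are quantified by RT-PCR, HpaI digestion and capillary electrophoresis 24 h after dosing. DMSO baseline, bidirectional fit.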

[18] = ATG_M_06_CIS: Attagene CIS-FACTORIAL HepG2 Assay for M06 Transcription Factor (Internal Marker) (AID 2282950); conditions: HepG2 Attagene CIS-FACTORIAL M06 internal marker reporter; actives raise or lower the signal
Procedure, shortened: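 HepG2 cells transiently transfected with cis-regulated multiple reporter transcription units were exposed to chemical for 24 h; reporter mRNA was quantified by RT-PCR, 6-FAM primer labelling, HpaI digestion and capillary electrophoresis, fitted bidirectionally against DMSO.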

[19] = ATG_RORE_CIS: Attagene CIS-FACTORIAL HepG2 Assay for human RAR-related Orphan Receptor Element (RORE) (AID 2282959); conditions: HepG2 Attagene cis-factorial RORE reporter, mRNA; actives raise or lower the signal
Procedure, shortened: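 RORE reporter transcripts reflecting endogenous factor activity were read after 24 h compound exposure of transfected HepG2 cells, using reverse transcription, PCR, fluorescent labelling and capillary electrophoresis sizing. Gain or loss fitted against DMSO.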

[20] = biological target: Heat shock factor protein 1 (Homo sapiens) (UniProt Q00613); assay: ATG_HSE_CIS: Attagene CIS-FACTORIAL HepG2 Assay for human Heat Shock Transcription Factor 1 (HSE) (AID 2282953); conditions: HepG2 HSE cis-reporter, Attagene RNA transcription; actives raise or lower the signal
Procedure, shortened: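 HepG2 cells transiently transfected with multiple reporter transcription units under cis-regulatory promoter control, measuring endogenous transcription factor activity. After 24 h chemical exposure, reporter mRNA quantified by RT-PCR, fluorescent labelling, HpaI digestion and capillary electrophoresis; bidirectional fit versus DMSO.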

Measured: AC50

Chain of Paired box protein Pax-6 (Homo sapiens) (P26367 whole entry, looked up): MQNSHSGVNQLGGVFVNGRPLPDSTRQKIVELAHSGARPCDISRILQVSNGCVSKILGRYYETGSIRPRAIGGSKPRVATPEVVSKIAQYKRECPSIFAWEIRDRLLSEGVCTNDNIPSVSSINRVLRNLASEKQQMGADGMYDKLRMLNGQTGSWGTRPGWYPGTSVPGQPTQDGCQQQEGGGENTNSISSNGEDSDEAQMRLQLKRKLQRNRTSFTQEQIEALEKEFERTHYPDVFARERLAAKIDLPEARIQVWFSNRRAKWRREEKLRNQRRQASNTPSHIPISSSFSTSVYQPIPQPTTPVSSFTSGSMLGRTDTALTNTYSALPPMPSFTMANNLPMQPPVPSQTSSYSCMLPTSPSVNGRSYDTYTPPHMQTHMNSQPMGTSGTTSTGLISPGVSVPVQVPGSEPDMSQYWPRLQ
Chain of Bile acid receptor (Homo sapiens) (Q96RI1 whole entry, looked up, the tested form may be a part): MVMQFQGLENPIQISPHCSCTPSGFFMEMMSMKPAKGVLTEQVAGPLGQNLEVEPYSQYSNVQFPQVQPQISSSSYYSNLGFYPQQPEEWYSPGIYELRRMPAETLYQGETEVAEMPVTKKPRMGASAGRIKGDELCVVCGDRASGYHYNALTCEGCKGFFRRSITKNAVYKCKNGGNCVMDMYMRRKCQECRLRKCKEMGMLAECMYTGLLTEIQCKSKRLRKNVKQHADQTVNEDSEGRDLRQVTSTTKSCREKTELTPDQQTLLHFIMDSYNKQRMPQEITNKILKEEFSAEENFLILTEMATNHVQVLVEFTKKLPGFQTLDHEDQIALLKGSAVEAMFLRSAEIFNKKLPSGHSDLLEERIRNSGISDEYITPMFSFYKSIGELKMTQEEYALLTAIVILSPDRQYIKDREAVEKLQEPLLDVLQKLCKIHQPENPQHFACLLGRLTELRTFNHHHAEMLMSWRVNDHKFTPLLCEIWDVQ
Chain of Heat shock factor protein 1 (Homo sapiens) (Q00613 whole entry, looked up): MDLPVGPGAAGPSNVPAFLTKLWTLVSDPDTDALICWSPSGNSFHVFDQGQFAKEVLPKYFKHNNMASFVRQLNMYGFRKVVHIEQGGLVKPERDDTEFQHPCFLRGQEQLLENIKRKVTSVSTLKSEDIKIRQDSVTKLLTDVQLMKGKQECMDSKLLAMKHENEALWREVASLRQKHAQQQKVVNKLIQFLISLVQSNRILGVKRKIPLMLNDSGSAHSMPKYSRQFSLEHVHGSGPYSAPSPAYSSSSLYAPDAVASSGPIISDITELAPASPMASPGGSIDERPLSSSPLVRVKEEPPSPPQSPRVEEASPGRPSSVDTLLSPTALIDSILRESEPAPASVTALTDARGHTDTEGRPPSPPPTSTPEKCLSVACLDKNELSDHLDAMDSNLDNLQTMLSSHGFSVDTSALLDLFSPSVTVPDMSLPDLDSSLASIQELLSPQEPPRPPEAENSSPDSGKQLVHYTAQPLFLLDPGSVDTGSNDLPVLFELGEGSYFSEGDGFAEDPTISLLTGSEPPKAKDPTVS
Chain of Hepatocyte nuclear factor 3-beta (Homo sapiens) (Q9Y261 whole entry, looked up): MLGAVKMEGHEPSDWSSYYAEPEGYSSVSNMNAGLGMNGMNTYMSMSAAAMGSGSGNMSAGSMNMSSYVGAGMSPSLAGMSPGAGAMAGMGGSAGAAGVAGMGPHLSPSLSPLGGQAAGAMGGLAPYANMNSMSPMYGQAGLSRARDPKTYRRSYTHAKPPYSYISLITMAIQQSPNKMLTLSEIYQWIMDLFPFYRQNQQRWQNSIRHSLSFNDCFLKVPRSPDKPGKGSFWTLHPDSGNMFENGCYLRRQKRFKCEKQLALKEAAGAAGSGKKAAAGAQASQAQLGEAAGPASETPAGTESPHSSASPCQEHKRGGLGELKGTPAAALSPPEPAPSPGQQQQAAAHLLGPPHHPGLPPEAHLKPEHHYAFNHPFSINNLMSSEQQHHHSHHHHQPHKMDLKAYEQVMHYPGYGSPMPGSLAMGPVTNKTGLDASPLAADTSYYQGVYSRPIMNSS
Chain of Hypoxia-inducible factor 1-alpha (Homo sapiens) (Q16665 whole entry, looked up): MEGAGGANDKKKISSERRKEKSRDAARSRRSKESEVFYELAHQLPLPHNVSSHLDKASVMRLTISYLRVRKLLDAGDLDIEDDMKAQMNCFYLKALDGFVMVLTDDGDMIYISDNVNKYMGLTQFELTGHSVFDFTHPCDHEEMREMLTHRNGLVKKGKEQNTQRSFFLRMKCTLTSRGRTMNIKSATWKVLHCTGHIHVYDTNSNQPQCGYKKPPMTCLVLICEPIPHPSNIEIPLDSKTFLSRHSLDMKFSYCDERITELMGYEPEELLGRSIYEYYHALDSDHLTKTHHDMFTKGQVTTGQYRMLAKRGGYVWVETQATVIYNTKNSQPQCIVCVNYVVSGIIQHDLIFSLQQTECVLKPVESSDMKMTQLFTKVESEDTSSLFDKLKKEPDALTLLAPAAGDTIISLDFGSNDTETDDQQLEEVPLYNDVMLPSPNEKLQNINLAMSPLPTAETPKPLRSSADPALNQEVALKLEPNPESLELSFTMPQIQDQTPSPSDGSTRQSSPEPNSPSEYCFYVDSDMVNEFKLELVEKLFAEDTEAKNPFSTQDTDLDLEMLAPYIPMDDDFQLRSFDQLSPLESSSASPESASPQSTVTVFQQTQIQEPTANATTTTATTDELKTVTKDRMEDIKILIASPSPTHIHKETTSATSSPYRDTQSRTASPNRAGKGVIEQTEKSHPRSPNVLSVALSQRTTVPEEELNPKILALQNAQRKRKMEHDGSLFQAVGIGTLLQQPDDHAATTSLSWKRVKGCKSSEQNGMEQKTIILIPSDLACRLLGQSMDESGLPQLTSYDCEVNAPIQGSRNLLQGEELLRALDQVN
Chain of Hepatocyte nuclear factor 6 (Homo sapiens) (Q9UBC0 whole entry, looked up): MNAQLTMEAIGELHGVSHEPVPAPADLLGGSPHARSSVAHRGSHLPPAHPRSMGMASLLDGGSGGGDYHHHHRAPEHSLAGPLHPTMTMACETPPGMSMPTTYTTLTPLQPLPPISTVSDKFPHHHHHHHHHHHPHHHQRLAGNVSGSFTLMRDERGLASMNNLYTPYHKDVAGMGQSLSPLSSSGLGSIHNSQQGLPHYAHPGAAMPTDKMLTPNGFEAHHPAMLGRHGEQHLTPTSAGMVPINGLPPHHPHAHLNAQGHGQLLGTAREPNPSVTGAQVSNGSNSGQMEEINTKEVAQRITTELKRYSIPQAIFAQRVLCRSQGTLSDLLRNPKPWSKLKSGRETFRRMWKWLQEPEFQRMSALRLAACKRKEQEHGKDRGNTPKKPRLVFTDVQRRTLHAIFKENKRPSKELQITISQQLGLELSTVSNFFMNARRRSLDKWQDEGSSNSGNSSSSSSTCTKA

c1csc(-c2ccc(-c3cccs3)s2)c1
active: [1] 7.65 µM | [3] 4.46 µM | [9] 3.41 µM | [11] 3.28 µM | [13] 3.99 µM | [14] 2.58 µM | [16] 5.21 µM | [17] 2.09 µM
not listed: [18] | [19] | [20]
inactive: all other assays above

O=S(=O)(c1ccc(Cl)cc1)c1cc(Cl)c(Cl)cc1Cl
active: [7] 19.3 µM
not listed: [16] | [20]
inactive: all other assays above

Cc1ccccc1OP(=O)(Oc1ccccc1C)Oc1ccccc1C
active: [1] 3.04 µM | [9] 7 µM | [13] 10.8 µM | [16] 0.0902 µM
not listed: [17] | [18] | [20]
inactive: all other assays above

O=C(O)COc1ccc(Cl)cc1
not listed: [7] | [16] | [17] | [19]
inactive: all other assays above

C#CCOC(=O)/C=C(C)/C=C/CC(C)CCCC(C)C (stereo not drawn)
not listed: [16] | [18]
inactive: all other assays above

C[C@H]1C(=O)O[C@@H]2CCN3CC=C(COC(=O)[C@](C)(O)[C@]1(C)O)[C@H]23
not listed: [11] | [14]
inactive: all other assays above

CN(C)CCN(C)C
not listed: [14] | [20]
inactive: all other assays above

Cc1ccc(OP(=O)(Oc2ccc(C)cc2C)Oc2ccc(C)cc2C)c(C)c1
active: [1] 5.48 µM | [6] 25.7 µM | [12] 25.4 µM | [13] 2.33 µM | [16] 0.181 µM
not listed: [18]
inactive: all other assays above

O=C(NC(=O)c1c(F)cccc1F)Nc1cc(Cl)c(Oc2ncc(C(F)(F)F)cc2Cl)c(Cl)c1
not listed: [18]
inactive: all other assays above

C=CC(=O)NC(C)(C)CC(C)=O
not listed: [7]
inactive: all other assays above

C=CC(=O)OCC(COC(=O)C=C)(COC(=O)C=C)COC(=O)C=C
active: [2] 33.4 µM | [4] 8.71 µM | [7] 12.2 µM | [9] 5.34 µM | [20] 56.5 µM | [15] 8.18 µM | [19] 8.19 µM
not listed: [13]
inactive: all other assays above

Oc1ccc(Cc2ccc(O)cc2)cc1
active: [1] 0.774 µM | [16] 61.6 µM | [17] 38.8 µM
not listed: [7] | [20]
inactive: all other assays above

CC(=O)CN(CC(C)=O)N=O
not listed: [7] | [14] | [16] | [17]
inactive: all other assays above

Nc1nc(=S)[nH][nH]1
not listed: [7] | [14]
inactive: all other assays above

CCOP(=S)(OCC)Oc1ccc(Cl)cc1Cl
active: [1] 10.1 µM | [16] 3.82 µM
not listed: [7] | [17]
inactive: all other assays above
